Screens (PubChem BioAssay)
eIF4H inh – inhibitors of RNA binding by human eIF4H. Q15056. eIF4H fluorescence polarization binding assay. 290,000 tested, 0.94% active. inhibition, % at 35 µM;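 note: calls also rest on retests at 20 µM and on dose response follow-up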
A3G deaminase – APOBEC3G (human) deaminase inhibition; Q9HC16; recombinant A3G, ssDNA deamination FAM/TAMRA fluorescence; inhibition, % at 20 µM; 330,000 tested, 0.28% active; AID 493012;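 active = inhibition of at least 40% at 20 µM, with no more than 30% in the related APOBEC3A deaminase screen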;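 note: plate controls were DMSO wells with A3G for no effect and wells lacking A3G enzyme for full effect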
PABP polyA inh – PABP-poly(A) binding inhibition. 290,000 tested, 1% active. calls only at 35 µM. AID 2014. PABP-poly(A) RNA binding, fluorescence polarization;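 note: calls also rest on retests at 20 µM and on dose response follow-up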
PHOSPHO1 block – blocks human PHOSPHO1 phosphatase activity; recombinant PHOSPHO1, absorbance phosphatase assay; inhibition, % at 13.3 µM; 290,000 tested, 1.1% active; in the data active = inhibition above about 60%
Target sequence (Q8TCT1 whole entry, looked up): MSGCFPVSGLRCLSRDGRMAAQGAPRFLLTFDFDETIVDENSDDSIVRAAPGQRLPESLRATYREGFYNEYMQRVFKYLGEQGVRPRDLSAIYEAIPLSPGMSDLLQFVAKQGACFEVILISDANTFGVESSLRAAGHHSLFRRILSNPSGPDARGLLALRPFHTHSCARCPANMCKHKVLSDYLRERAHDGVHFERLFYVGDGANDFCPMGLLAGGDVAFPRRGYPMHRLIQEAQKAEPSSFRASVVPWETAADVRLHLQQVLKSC
APOBEC3A inh – blocks human APOBEC3A ssDNA deamination | 330,000 tested, 0.41% active | recombinant A3A, FAM/TAMRA ssDNA deamination fluorescence | inhibition, % at 20 µM | P31941 | AID 493011;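 active = at least 40% inhibition at 20 µM here, with at most 30% in a related deaminase screen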;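 note: plate controls were A3A with DMSO for no effect and wells lacking A3A enzyme for full effect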
PABP1 MLLE inh – inhibitors of microRNA-mediated deadenylation, human PABP1 MLLE binding. 360,000 tested, 0.36% active. inhibition, % at 20 µM. P11940. GST-MLLE / FITC-PAM2 fluorescence polarization. AID 588489; in the data active = inhibition above about 35%, passing the limit was not always enough;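 note: plate controls were DMSO wells with GST-MLLE for no effect and wells lacking GST-MLLE protein for full effect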
* = called active by the depositor; i = inactive; ? = inconclusive; / = not tested or not shown; + = active, no number. This is a sample that favours compounds with a hit; in the whole collection about 2.6% have one here. Unless noted, the rule behind the calls is not given here.

SMILES	eIF4H inh	A3G deaminase	PABP polyA inh	PHOSPHO1 block	APOBEC3A inh	PABP1 MLLE inh
S=C1NCCNC(=S)NCCOCCOCCN1	+	-7.6	i	8.9	-4.7	-47.4
CC(=O)Nc1ccc(SC[C@H](Cc2ccccc2)N2CC[C@@H](C(C)(C)C)CCC2=O)cc1	/	-2.6	/	/	1.3	41.7*
O=C1C=C(c2ccccc2)C[C@@H](c2ccc(Cl)cc2)C1	/	-0.4	/	/	0.7	2.5
C=CCN1C(=O)C2(NNc3ccccc3O2)c2ccccc21 (stereo not given)	100.9*	-5.8	+	86.8*	0.8	-94.4
NS(=O)(=O)c1ccc2c(c1)C1C=CCC1C(C1CC=CCC1)N2 (stereo not given)	53.0*	3.3	+	3.2	3.0	0.5
CCOCCCN(Cc1cc2cc(C)cc(C)c2[nH]c1=O)C(=O)N(CC)CC	-13.2	0.0	i	24.3	0.4	2.7
CC(=O)c1ccc(OCCCC(=O)NC2=NCCS2)cc1	7.1	1.8	i	15.4	1.2	39.0*
CCOCCCNC(=S)NCCNc1nc2c(C)cccc2cc1C#N	-2.0	4.7	i	61.0*	-0.8	-33.9
COc1ccc(S(=O)(=O)Nc2ccc(O)c3ccccc23)cc1	0.9	-2.7	i	9.7	1.1	37.8*
O=C(CSc1nc2cc(Cl)ccc2s1)c1ccco1	5.8	-2.5	i	91.3*	-1.5	-36.7
COc1ccc(OC)c(NC(=O)c2ccc3c(=O)n(CCc4ccccc4)c(=S)[nH]c3c2)c1	2.3	-8.2	i	-55.0	-2.3	-41.9
COc1cccc(NC(=O)C(=O)NCCC2CCCCN2S(=O)(=O)c2cccs2)c1 (stereo not given)	/	-5.6	/	/	1.2	3.3
COCc1n[nH]c(=S)n1-c1ccccc1	1.0	-8.4	i	64.4*	-7.8	4.7
O=C(Nc1ccc(Cl)c(Cl)c1)Nc1ccc([N+](=O)[O-])cn1	1.6	5.6	i	25.4	5.7	-0.8
CCCCCOc1ccc(/C=c2\sc3nc(=O)c(-c4ccccc4)nn3c2=O)cc1OC	16.0	-3.4	i	-0.8	-0.4	11.1
Cc1nn(-c2ccccc2)c(Oc2ccccc2)c1C=O	+	-8.2	+	-4.4	-0.2	-14.4
Cc1ccc(NC(=S)NNC(=O)c2c(Cl)c(C)nn2C)cc1	2.9	-10.7	i	67.7*	-4.4	14.7
CN(C)CCCNc1cc(O)c2ncccc2c1	/	-7.5	/	/	-8.3	41.2*
COc1ccc(OC)c(NC(=O)CSc2nnc(Cc3cccn3C)n2CCc2ccccc2)c1	-1.0	-5.3	i	68.7*	-3.8	-20.6
Cc1ccc2ncccc2c1NC(=S)NC(=O)c1ccccc1	2.7	-0.3	i	23.6	0.7	41.6*
O=C(Nc1cc(C(=O)N2CCN(c3ccccc3O)CC2)ccc1Cl)c1cccs1	/	-6.4	/	/	-2.5	-14.1
COCCNC(=O)C1CCCN(C(=O)COCc2ccccc2)CC1 (stereo not given)	/	/	/	/	/	-5.9
COc1ccc(-c2csc(NC(=S)NC(=O)/C=C/c3ccco3)n2)cc1Br	11.7	-4.8	i	20.3	-1.6	-13.6
Nc1nc(Sc2c([N+](=O)[O-])cc(C(F)(F)F)cc2[N+](=O)[O-])n[nH]1	7.2	-7.5	i	-27.3	-4.0	39.5*
COc1cc2[nH]c(=S)n(Cc3ccco3)c(=O)c2cc1OC	52.3*	-1.9	+	68.6*	-8.1	-24.4
SMILES	eIF4H inh	A3G deaminase	PABP polyA inh	PHOSPHO1 block	APOBEC3A inh	PABP1 MLLE inh
N=C1/C(=C\c2ccc(SCc3ccccc3)o2)C(=O)N=C2SC(CC(=O)N3CCOCC3)=NN12	30.4	2.3	i	29.7	13.3	-35.7
O=C(COc1cccnc1[N+](=O)[O-])Nc1ccc(Cl)c(S(=O)(=O)N2CCOCC2)c1	4.4	-5.3	i	10.5	1.3	-15.9
CN1CCN(S(=O)(=O)c2ccc(NC(=S)NC(=O)C(C)(C)C)cc2)CC1	-2.6	-3.9	i	28.8	-0.3	40.2*
CC(Oc1ccccc1Cl)C(=O)Nc1ccc(S(=O)(=O)N2CCN(C)CC2)cc1 (stereo not given)	/	/	/	/	/	39.6*
Cc1c(Cc2ccccc2)c(=O)oc2cc(O)cc(O)c12	8.6	-5.4	i	24.9	-1.8	12.2
O=C(NCC1CCCO1)c1cccc(S(=O)(=O)N(Cc2ccccc2)c2ccccc2)c1 (stereo not given)	/	-0.3	/	/	3.6	9.6
O=C(NCCCO)c1ccc2nc(-c3ccco3)c(-c3ccco3)nc2c1	95.6	/	i	1.8	/	21.2
O=C(CCNC(=O)c1ccccc1Cl)Nc1ccc2c(c1)OCCO2	/	/	/	/	/	-9.6
CC1(C(=O)NNC(=O)c2ccc(=O)oc2)CC1Br (stereo not given)	82.0	5.8	+	36.8	17.6	-7.5
O=[N+]([O-])c1ccc(OS(=O)(=O)Cc2ccccc2)cc1	2.5*	-3.2	+	8.4	-1.1	6.9
COc1ccc(CNC(=O)C2(C)Cc3c(-c4cccc(C(N)=O)c4)ccnc3O2)cc1OC (stereo not given)	/	/	/	/	/	-0.9
O=C(CCCN1C(=O)CCC1=O)Nc1ccc(Br)cc1F	-4.4	-2.4	i	0.2	7.2	-1.5
COc1ccc(C(=O)N/C(=C\c2cn(S(=O)(=O)N(C)C)c3ccccc23)C(=O)NCCN2CCOCC2)cc1OC	-4.5	-6.2	i	39.5	-7.6	1.0
C=C(C)c1nc(Oc2ccccc2)nc(Oc2ccccc2)n1	/	/	/	/	/	-16.4
COc1ccc(CC(=O)Nc2cc(S(=O)(=O)N3CCCC3)ccc2Cl)c(OC)c1	/	-8.4	/	/	-4.2	-18.7
COc1ccccc1Nc1ccc(NC(=O)c2cccc([N+](=O)[O-])c2C)cc1	-13.0	-0.3	i	11.4	-2.1	-9.3
CC(C)C[C@H](NC(=O)[C@H](Cc1ccccc1)n1c(=O)[nH]c2ccccc2c1=O)C(=O)N1CCC[C@@H]1C(=O)O	-1.9	-11.0	i	18.2	-4.0	13.1
Cc1ccc(COc2ccsc2C(=O)O)cc1	3.8	/	i	60.9*	/	-12.8
CCN(CC)CCCNC(=O)c1cc(Cl)c(NC(=O)C2=C(C)OCCS2)cc1OC	92.6*	-6.6	+	50.4	-2.2	-11.6
CN(CC(=O)Nc1ccc(F)cc1)CC(=O)N(C)C1(C#N)CCCCC1	/	-6.5	/	/	-4.4	-1.8
COc1ccc2[nH]c3c(c2c1)CCN1C(=O)C(CC(=O)NCc2ccco2)C[C@H](C(=O)N2CCOCC2)[C@@]31CCC1CCCC1 (stereo not given in full)	/	1.6	/	/	1.4	-7.0
Nc1nc(-c2ccc(Cl)cc2)nn1C(=O)c1cccs1	?	-8.5	+	8.0	-0.7	1.9
CCC(=O)NC1=C(NC(C)c2ccccc2)C(=O)c2ccccc2C1=O (stereo not given)	-10.7	0.5	i	6.1	-1.4	3.5
COc1ccc(N=C2S/C(=C\c3ccc(OC(C)C(=O)O)c(OC)c3)C(=O)N2CCc2c[nH]c3ccccc23)cc1 (stereo not given)	?	-3.3	+	36.8	-0.2	-6.9
O=C(Cc1ccccc1)N1CCN=C1SCc1ccc([N+](=O)[O-])cc1	-8.6	-5.8	i	-36.4	-5.3	35.2
